The full data set covers some 8,800 targets. This sample favours those with a hit. About 0.5% of all pairs of compound and target were hits.
Tests used:
Test in all cases: log2 fold change, soluble protein after heating vs DMSO (PISA); higher = thermal stabilisation; K562 lysate, 10 uM; active = over 0.2 and 3.5 SD of the protein, either way, in both replicates (recomputed)
[1] = compound: C1=CC=C(C=C1)[C@H](COC2=CC3=C(C=C2)NC(=O)N3)NC(=O)C4=CC=CN(C4=O)CC5=CC(=C(C=C5)F)F
In short: (§1)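 The values are log-two fold changes in thermal stability compared with solvent controls and come from duplicates. They were obtained by TMTpro 16plex LC-MS/MS, with channel sums equalised, on the supernatant after 21,000xg for 90 min. That supernatant came from crude K562 extract at 1 mg/mL protein treated with 10 μM compound for 30 min, heated for 3 min across 48°C-58°C, pooled and brought to 0.5% NP-40 at 4°C.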

[2] = compound: CC1=C(SC2=C1C(=N[C@H](C3=NN=C(N32)C)CC(=O)N)C4=CC=C(C=C4)Cl)C
In short: as §1

[3] = compound: CC1=C2C(=CC=C1)N=C(N(C2=O)C3=CC=CC=C3C)CN4C=NC5=C(N=CN=C54)N
In short: as §1

[4] = compound: Cc1sc2c(c1C)C(c1ccc(Cl)cc1)=N[C@@H](CC(=O)OC(C)(C)C)c1nnc(C)n1-2
In short: as §1

[5] = compound: c1ccc([C@@H]2C[C@H]2NC2CCNCC2)cc1
In short: as §1

Measured: log2 fold change

STAU1 (UniProt O95793)
inactive: [1] -0.023 | [2] -0.021 | [3] 0.012 | [4] 0.059 | [5] 0.09

STARD3 isoform 3 (UniProt Q14849)
inactive: [1] -0.015 | [2] 0.007 | [3] 0 | [4] -0.004 | [5] 0

SMTN isoform 6 (UniProt P53814)
inactive: [1] 0.053 | [2] -0.011 | [3] -0.01 | [4] 0.01 | [5] 0.081

SYK (UniProt P43405)
inactive: [1] -0.016 | [2] 0.06 | [3] 0.135 | [4] 0.008 | [5] -0.052

SF3B6 (UniProt Q9Y3B4)
inactive: [1] 0.052 | [2] -0.032 | [3] -0.184 | [4] 0.014 | [5] 0

SLC16A1 (UniProt P53985)
Chain of UniProt P53985 (P53985 whole entry, looked up): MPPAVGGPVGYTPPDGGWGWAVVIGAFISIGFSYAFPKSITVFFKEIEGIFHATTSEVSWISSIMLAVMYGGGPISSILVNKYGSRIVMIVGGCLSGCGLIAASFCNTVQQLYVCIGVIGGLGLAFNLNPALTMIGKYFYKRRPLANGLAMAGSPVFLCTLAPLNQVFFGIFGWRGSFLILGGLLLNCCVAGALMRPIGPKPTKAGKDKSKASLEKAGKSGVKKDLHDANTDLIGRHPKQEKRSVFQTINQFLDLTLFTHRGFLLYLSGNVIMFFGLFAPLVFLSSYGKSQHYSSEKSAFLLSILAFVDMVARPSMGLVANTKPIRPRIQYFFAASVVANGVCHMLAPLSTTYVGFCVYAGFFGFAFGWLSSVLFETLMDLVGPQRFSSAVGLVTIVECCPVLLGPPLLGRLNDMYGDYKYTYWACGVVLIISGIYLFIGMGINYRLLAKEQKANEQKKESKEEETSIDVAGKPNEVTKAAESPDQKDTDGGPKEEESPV
inactive: [1] -0.015 | [2] 0.002 | [3] 0.042 | [4] 0.077 | [5] -0.245

SH3BP2 isoform 4 (UniProt P78314)
inactive: [1] -0.05 | [2] 0.211 | [3] -0.124 | [4] 0.035 | [5] -0.021

SRP54 (UniProt P61011)
inactive: [1] 0.023 | [2] 0.001 | [3] 0.03 | [4] 0.06 | [5] 0.049

SLC25A25 isoform 3 (UniProt Q6KCM7)
inactive: [1] 0.064 | [2] -0.027 | [3] 0.013 | [4] 0.034 | [5] 0.023

SPNS1 (UniProt Q9H2V7)
inactive: [1] 0.05 | [2] 0.017 | [3] 0.023 | [4] -0.076 | [5] -0.019

SRPK1 (UniProt Q96SB4)
inactive: [1] -0.002 | [2] -0.023 | [3] 0.004 | [4] -0.015 | [5] -0.025

SLC25A17 (UniProt O43808)
inactive: [1] -0.014 | [2] 0.007 | [3] -0.024 | [4] -0.096 | [5] -0.163

SLC7A5 (UniProt Q01650)
inactive: [1] 0.019 | [2] -0.027 | [3] 0.003 | [4] -0.061 | [5] -0.231

SORBS3 (UniProt O60504)
Chain of UniProt O60504 (O60504 whole entry, looked up): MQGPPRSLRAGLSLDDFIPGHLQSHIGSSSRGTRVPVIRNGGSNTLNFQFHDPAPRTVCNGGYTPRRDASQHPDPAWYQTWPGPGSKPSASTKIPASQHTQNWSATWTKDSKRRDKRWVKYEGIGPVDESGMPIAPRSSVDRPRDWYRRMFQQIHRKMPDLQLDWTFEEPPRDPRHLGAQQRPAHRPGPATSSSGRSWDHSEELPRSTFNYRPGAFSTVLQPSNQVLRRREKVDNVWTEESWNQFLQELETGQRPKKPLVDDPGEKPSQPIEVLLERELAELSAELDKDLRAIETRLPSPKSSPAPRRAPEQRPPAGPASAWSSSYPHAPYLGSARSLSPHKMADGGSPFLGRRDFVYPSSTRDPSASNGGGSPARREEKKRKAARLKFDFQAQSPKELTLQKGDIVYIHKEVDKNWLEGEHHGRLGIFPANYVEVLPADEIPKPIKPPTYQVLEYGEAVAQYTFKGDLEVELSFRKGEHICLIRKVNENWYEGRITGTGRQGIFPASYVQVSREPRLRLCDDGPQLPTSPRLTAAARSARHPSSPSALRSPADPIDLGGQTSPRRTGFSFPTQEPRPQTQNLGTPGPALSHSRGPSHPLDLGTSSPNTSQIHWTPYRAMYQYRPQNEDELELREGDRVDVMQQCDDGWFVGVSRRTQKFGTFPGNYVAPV
inactive: [1] 0.047 | [2] 0.081 | [3] -0.049 | [4] 0.028 | [5] 0.022

SLC30A9 (UniProt Q6PML9)
inactive: [1] -0.013 | [2] -0.045 | [3] 0.003 | [4] -0.013 | [5] -0.105

SKA1 (UniProt Q96BD8)
inactive: [1] -0.03 | [2] 0.005 | [3] 0.025 | [4] -0.018 | [5] 0.018

SND1 (UniProt Q7KZF4)
inactive: [1] -0.008 | [2] 0.021 | [3] 0.022 | [4] 0.037 | [5] 0.041

SLC27A4 (UniProt Q6P1M0)
inactive: [1] 0.106 | [2] -0.006 | [3] 0.054 | [4] -0.002 | [5] 0.121

SH3BP5L (UniProt Q7L8J4)
inactive: [1] 0.015 | [2] 0.015 | [3] 0.047 | [4] 0.01 | [5] -0.024

TANGO6 (UniProt Q9C0B7)
inactive: [1] 0.05 | [2] -0.021 | [3] -0.036 | [4] 0.043 | [5] -0.009

SNCA (UniProt P37840)
inactive: [1] 0.211 | [2] 0 | [3] -0.009 | [4] 0.211 | [5] -0.077

SLC38A1 (UniProt Q9H2H9)
inactive: [1] 0.055 | [2] -0.116 | [3] 0.06 | [4] -0.116 | [5] -0.128

SMG1 (UniProt Q96Q15)
Chain of UniProt Q96Q15 (Q96Q15 whole entry, looked up): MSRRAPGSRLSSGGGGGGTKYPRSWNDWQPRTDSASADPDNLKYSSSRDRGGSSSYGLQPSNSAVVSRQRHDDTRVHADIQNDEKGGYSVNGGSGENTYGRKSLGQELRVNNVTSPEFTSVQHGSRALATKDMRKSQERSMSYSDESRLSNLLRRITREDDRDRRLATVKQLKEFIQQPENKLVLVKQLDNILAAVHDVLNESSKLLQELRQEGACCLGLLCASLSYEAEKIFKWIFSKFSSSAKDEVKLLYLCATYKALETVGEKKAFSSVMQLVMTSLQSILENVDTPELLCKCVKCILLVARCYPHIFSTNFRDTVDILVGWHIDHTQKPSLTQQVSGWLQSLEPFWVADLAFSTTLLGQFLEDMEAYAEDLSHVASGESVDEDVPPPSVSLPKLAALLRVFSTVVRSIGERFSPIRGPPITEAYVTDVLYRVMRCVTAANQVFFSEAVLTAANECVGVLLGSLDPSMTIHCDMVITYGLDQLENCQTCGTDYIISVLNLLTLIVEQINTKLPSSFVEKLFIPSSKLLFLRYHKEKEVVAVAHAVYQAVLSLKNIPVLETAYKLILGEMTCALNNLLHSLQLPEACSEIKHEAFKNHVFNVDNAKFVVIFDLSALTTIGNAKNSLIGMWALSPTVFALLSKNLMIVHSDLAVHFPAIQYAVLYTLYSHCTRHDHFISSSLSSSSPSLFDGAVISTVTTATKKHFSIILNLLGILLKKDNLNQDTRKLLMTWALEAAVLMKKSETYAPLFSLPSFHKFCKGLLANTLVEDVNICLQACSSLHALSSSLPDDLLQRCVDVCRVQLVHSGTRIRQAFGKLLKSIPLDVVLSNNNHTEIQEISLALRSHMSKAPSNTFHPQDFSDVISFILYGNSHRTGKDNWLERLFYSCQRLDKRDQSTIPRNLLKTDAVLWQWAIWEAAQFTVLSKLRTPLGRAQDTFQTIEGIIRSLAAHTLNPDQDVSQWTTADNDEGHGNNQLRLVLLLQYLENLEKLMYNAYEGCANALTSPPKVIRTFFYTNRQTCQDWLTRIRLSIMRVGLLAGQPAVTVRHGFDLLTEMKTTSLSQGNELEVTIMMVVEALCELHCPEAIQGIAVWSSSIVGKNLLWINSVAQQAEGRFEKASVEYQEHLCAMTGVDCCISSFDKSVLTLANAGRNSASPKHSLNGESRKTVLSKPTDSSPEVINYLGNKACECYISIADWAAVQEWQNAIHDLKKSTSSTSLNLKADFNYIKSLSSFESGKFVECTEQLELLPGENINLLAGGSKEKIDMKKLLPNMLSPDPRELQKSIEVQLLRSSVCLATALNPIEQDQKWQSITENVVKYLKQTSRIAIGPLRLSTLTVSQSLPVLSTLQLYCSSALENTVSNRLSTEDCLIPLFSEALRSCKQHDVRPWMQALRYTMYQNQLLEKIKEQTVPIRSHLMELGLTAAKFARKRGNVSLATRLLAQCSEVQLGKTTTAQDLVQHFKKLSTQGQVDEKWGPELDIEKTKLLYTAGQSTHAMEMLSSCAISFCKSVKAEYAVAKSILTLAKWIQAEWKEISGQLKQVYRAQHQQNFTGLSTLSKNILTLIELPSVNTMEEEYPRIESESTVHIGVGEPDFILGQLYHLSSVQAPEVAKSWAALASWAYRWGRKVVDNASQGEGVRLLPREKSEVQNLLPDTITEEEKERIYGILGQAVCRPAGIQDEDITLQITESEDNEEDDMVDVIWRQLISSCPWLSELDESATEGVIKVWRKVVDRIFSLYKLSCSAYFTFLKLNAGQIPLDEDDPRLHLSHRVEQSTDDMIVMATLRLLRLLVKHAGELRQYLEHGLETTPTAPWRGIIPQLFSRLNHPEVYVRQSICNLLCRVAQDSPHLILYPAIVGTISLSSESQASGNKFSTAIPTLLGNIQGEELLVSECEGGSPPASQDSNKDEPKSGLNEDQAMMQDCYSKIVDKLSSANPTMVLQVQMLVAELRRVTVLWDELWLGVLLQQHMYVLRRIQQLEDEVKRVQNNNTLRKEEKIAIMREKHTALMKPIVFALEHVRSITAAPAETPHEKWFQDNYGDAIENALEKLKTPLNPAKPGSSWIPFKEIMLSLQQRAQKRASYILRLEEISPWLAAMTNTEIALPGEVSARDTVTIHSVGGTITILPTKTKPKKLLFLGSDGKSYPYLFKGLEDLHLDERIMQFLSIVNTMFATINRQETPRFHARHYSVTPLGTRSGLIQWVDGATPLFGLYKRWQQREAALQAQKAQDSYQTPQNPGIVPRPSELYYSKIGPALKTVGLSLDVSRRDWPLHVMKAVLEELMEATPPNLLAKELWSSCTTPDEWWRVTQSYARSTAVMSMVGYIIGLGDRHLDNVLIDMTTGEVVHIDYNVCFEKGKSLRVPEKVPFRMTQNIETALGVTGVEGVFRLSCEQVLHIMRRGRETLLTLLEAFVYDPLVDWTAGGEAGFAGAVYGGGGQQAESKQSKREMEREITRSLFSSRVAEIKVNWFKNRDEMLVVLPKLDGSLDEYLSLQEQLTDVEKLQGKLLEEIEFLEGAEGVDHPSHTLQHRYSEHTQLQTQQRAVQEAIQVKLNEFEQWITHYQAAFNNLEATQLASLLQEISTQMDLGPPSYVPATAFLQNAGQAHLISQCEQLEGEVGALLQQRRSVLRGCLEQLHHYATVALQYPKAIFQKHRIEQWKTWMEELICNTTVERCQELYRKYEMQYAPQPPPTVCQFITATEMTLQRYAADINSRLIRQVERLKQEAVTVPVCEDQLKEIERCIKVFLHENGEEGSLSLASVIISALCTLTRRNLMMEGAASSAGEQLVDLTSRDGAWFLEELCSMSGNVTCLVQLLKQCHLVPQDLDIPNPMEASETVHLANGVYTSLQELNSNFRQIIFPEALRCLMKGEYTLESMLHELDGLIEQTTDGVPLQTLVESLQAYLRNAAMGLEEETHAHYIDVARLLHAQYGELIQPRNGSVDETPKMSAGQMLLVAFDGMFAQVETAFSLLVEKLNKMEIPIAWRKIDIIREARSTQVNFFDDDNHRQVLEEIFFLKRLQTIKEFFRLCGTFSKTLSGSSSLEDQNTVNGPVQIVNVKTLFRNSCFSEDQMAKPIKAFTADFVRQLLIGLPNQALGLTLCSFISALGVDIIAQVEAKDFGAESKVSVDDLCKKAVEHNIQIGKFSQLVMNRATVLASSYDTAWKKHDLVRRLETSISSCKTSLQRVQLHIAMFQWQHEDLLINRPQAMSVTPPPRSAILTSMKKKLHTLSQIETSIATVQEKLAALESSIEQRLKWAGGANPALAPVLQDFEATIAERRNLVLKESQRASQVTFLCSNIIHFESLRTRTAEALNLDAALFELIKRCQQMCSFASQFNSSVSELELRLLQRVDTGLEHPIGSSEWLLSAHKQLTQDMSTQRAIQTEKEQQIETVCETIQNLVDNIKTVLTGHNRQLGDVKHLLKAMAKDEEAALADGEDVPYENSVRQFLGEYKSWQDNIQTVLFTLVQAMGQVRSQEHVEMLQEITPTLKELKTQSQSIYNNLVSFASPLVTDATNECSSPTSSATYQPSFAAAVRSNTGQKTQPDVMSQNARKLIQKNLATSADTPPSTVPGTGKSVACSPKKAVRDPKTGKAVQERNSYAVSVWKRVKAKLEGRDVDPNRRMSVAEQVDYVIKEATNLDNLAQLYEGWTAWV
inactive: [1] -0.05 | [2] -0.012 | [3] 0.018 | [4] 0.034 | [5] 0.046

SMN1 (UniProt Q16637)
inactive: [1] 0.083 | [2] -0.054 | [3] 0.054 | [4] -0.012 | [5] 0.024

SHKBP1 (UniProt Q8TBC3)
inactive: [1] 0.016 | [2] 0.02 | [3] 0.077 | [4] -0.027 | [5] 0.007

SURF2 (UniProt Q15527)
inactive: [1] -0.013 | [2] 0.054 | [3] -0.054 | [4] 0.056 | [5] -0.032

SMAP2 (UniProt Q8WU79)
inactive: [1] 0.02 | [2] -0.002 | [3] 0.029 | [4] 0.049 | [5] 0.02

SRRT (UniProt Q9BXP5)
inactive: [1] -0.003 | [2] 0.02 | [3] -0.002 | [4] 0.021 | [5] 0.068

SNAP23 (UniProt O00161)
inactive: [1] 0.059 | [2] -0.038 | [3] -0.005 | [4] 0.007 | [5] 0.066

SSB (UniProt P05455)
inactive: [1] -0.004 | [2] 0.015 | [3] -0.009 | [4] 0.012 | [5] 0.068

STK4 (UniProt Q13043)
inactive: [1] -0.031 | [2] -0.098 | [3] -0.05 | [4] -0.029 | [5] -0.124

SLC26A6 (UniProt Q9BXS9)
inactive: [1] -0.053 | [2] 0.067 | [3] 0.011 | [4] -0.556 | [5] -0.096

SP1 (UniProt P08047)
inactive: [1] 0.007 | [2] 0.042 | [3] 0.001 | [4] 0.038 | [5] 0

TAF1B (UniProt Q53T94)
inactive: [1] -0.073 | [2] 0.071 | [3] 0.499 | [4] -0.13 | [5] -0.008

SLC29A2 (UniProt Q14542)
inactive: [1] 0.106 | [2] 0.001 | [3] 0.044 | [4] -0.116 | [5] -0.233

SH3BGRL2 (UniProt Q9UJC5)
inactive: [1] 0.048 | [2] 0.085 | [3] -0.027 | [4] -0.001 | [5] 0.083

SYNRG (UniProt Q9UMZ2)
inactive: [1] -0.033 | [2] 0.05 | [3] 0 | [4] 0.005 | [5] 0.032

TAF9 (UniProt Q16594)
inactive: [1] 0.04 | [2] -0.004 | [3] 0.05 | [4] 0.019 | [5] 0.021

SLC39A11 (UniProt Q8N1S5)
inactive: [1] 0.022 | [2] -0.041 | [3] 0.063 | [4] 0.186 | [5] 0.036

SLU7 (UniProt O95391)
inactive: [1] -0.015 | [2] 0.041 | [3] 0.045 | [4] -0.028 | [5] -0.16

SMG5 (UniProt Q9UPR3)
inactive: [1] -0.078 | [2] 0.041 | [3] 0.026 | [4] -0.047 | [5] -0.024

SRSF2 (UniProt Q01130)
inactive: [1] 0.023 | [2] -0.011 | [3] 0 | [4] -0.058 | [5] -0.129

SMC4 (UniProt Q9NTJ3)
inactive: [1] -0.033 | [2] 0.003 | [3] -0.011 | [4] -0.005 | [5] 0.055

SKA2 (UniProt Q8WVK7)
Chain of UniProt Q8WVK7 (Q8WVK7 whole entry, looked up): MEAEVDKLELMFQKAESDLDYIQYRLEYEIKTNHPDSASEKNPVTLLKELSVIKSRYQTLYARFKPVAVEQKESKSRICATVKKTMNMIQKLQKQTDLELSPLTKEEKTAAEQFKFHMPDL
inactive: [1] -0.013 | [2] -0.038 | [3] 0.031 | [4] -0.004 | [5] 0.033

SUZ12 (UniProt Q15022)
inactive: [1] -0.011 | [2] 0.042 | [3] -0.008 | [4] -0.047 | [5] -0.039

SNRNP40 (UniProt Q96DI7)
inactive: [1] 0.023 | [2] -0.03 | [3] 0.012 | [4] 0 | [5] -0.002

SSNA1 (UniProt O43805)
Chain of UniProt O43805 (O43805 whole entry, looked up): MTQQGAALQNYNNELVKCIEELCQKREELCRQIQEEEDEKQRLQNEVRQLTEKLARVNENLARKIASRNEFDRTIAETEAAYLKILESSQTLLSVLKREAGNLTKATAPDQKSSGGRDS
inactive: [1] 0.034 | [2] -0.038 | [3] 0.009 | [4] -0.129 | [5] -0.075

SMARCA4 (UniProt P51532)
inactive: [1] -0.034 | [2] 0.016 | [3] 0.003 | [4] 0.014 | [5] 0.055

STK39 (UniProt Q9UEW8)
inactive: [1] 0.011 | [2] -0.056 | [3] 0.049 | [4] 0 | [5] 0.078

STK38 (UniProt Q15208)
inactive: [1] -0.089 | [2] -0.02 | [3] -0.014 | [4] -0.012 | [5] -0.066

SPG11 (UniProt Q96JI7)
inactive: [1] -0.22 | [2] -0.253 | [3] 0.015 | [4] 0.067 | [5] 0.006

SVIP (UniProt Q8NHG7)
inactive: [1] 0.02 | [2] -0.048 | [3] -0.052 | [4] -0.069 | [5] -0.028

TANK (UniProt Q92844)
inactive: [1] 0.04 | [2] -0.088 | [3] -0.023 | [4] -0.079 | [5] -0.025
